Screening data from PubChem BioAssay.
DT40 TDP1 CPT = growth inhibition of DT40 Tdp1-/-;hTDP1 cells with camptothecin (screen for TDP1 inhibitors) | chicken DT40 Tdp1-/-;hTDP1 cells + 20 nM CPT, ATP luminescence, 48 h | Potency, µM (titrated, usually from 46.2 µM), for inactives: at the highest dose activity change, negative = growth inhibition, actives largely listed as inhibitors | 12% of 420,000 active | AID 686979; further: potency means the concentration at half of the fitted maximal effect; nearly all actives have a fitted effect of over 55% in size
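Chicken DT40 Tdp1-/- cells stably complemented with human TDP1 were seeded at 400 cells/well in medium containing 20 nM camptothecin, exposed to pin-transferred compounds, and grown at 37 °C for at least 48 hr. Viability was read as ATP luminescence.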
DT40 TDP1 no CPT = qHTS for Inhibitors of human tyrosyl-DNA phosphodiesterase 1 (TDP1): qHTS in cells in absence of CPT. DT40 Tdp1-/- hTDP1 cells, no CPT, ATP luminescence, 48 h. Potency, µM (highest dose often 46.2 µM), inactives show at the highest dose activity change, negative = growth inhibition, hits mostly inhibitors. 15% of 420,000 active; further: potency means the concentration at half of the fitted maximal effect; nearly all actives have a fitted effect of over 55% in size
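No-CPT arm: Tdp1-/-;hTDP1 DT40 cells (400/well) plus compounds, incubated ≥48 hr at 37 °C. Readout CellTiter-Glo luminescence.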
HT1080 IDH1KD tx = kills HT-1080 cells with IDH1 knockdown; HT-1080 IDH1 knockdown viability, ATP luminescence, 48 h; Potency, µM (titrated, usually from 46.1 µM), without a hit: top-dose activity, negative = toxicity, hits mostly cytotoxic; 2% of 360,000 active;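 further: potency means the concentration at half of the fitted maximal effect; 0% = DMSO wells and -100% = cell-free medium wells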
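Viability of IDH1-knockdown HT-1080 fibrosarcoma cells was assessed by CellTiter-Glo after 48 h at 37 °C with titrated compound; concentration-effect curves were classified by fit quality and response size.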
IL-1B inflam inh = inflammasome signaling inhibition, IL-1 beta readout. THP-1 LPS/ATP IL-1B secretion, AlphaLISA, 16 h; stronger effect = lower value. activity change, % at 57.5 µM. 4.7% of 360,000 active; in the data active means activity change below about -50%; inconclusive means mostly about -30% to -49%
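Secreted IL-1B measured by AlphaLISA bead assay after 16 h compound exposure of THP-1 cells; compounds (final up to 57.5 uM) added 1 h before LPS (250 ng/mL) and ATP (1.25 mM) stimulation; lower signal means less secretion.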
HT1080NT lethal = kills 2HG-producing HT-1080-NT fibrosarcoma cells. HT-1080-NT fibrosarcoma viability, CellTiter-Glo ATP luminescence, 48 h. Potency, µM (top dose mostly 46.1 µM), for inactives: top-dose activity, negative = less viability, usual class: cytotoxic. 1.6% of 360,000 active;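 further: NT is the 2HG producing partner of a matched IDH1 knockdown line; potency means the concentration at half of the fitted maximal effect; 0% = DMSO-treated cells and -100% = media-only wells without cells; nearly all actives have a fitted effect of over 55% in size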
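Viability by CellTiter-Glo luminescence after 48 h compound exposure at 37C of HT-1080-NT cells (750/well, RPMI, 5% FBS). % activity scaled between DMSO wells and medium-only wells, then curve-fitted and categorized by curve class.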
ELG1 repair inh = blocks ELG1-dependent DNA repair in HEK293T cells | HEK293T ELG1-luciferase reporter, luminescence, 16 h; DNA damage induced by 5-fluorouridine | Potency, µM (top dose mostly 46.1 µM), inactives show at the top dose activity change, negative = inhibition, usual class: inhibitors | 2.3% of 330,000 active; further: potency means the concentration at half of the fitted maximal effect; nearly all actives have a fitted effect of over 55% in size
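Cells (2,000 per well) received 5-fluorouridine plus test compound or DMSO and were incubated 16 hr at 37 °C, 5% CO2. Luciferase activity was read by luminescence 30 min after ONE-Glo addition; signal suppression marked inhibition of damage-induced ELG1 function.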
* hit, by the source's call; ? = inconclusive; / = no result given. A selection: hits, their analogues and other compounds. The true share with any hit is near 19%. Unless noted, the call rests on the fitted dose curve; in most records, active means well fitted curve in the direction sought with a large enough effect; inconclusive means small, poorly fitted or top-dose-only effect, or another doubt; inactive means no such curve, though single readings can be large; an effect the other way counts as inactive or inconclusive. Unless noted, on the % scale 0 is the no-effect control and ±100 the full control effect.

SMILES	DT40 TDP1 CPT	DT40 TDP1 no CPT	HT1080 IDH1KD tx	IL-1B inflam inh	HT1080NT lethal	ELG1 repair inh
N#Cc1c(NC(=O)c2cccnc2)sc2c1CCC2	23µM*	?	9.2µM*	10	16µM*	?
O=C(CC(=O)c1cccs1)c1ccncc1	21µM*	29µM*	-2%	-10	0%	/
C=CCn1c(SCC(=O)N2CCc3ccccc3C2)nc2sc(CC)cc2c1=O	?	?	0%	-2	-4%	23µM*
CC(S)C(=O)NCC(=O)O (centres undefined)	?	-2%	/	/	/	/
COc1ccc(-c2nnc(CSc3ncnc4sc5c(c34)CCC5)o2)cc1OC	?	10µM*	-2%	-3	-5%	0%
COc1ccc(NC(=O)c2ccc3c(c2)NC(=O)CS3)cc1S(=O)(=O)Nc1ccc(Br)cc1	?	29µM*	-19%	-25	-1%	12µM*
CCN(CC)c1ccc(CNc2nc3ccccc3n2CCN2CCOCC2)cc1	?	18µM*	-24%	-76*	-11%	?
Cc1cc([N+](=O)[O-])nn1CC(=O)N/N=C/c1ccccc1F	7%	3%	0%	-2	3%	-6%
O=C(NCc1nc2ccccc2[nH]1)C1=C[C@H](c2ccccc2)C[C@H](OCc2ccc(CO)cc2)O1	?	?	-5%	?	-15%	21µM*
CSc1ncc(S(=O)(=O)c2ccccc2)c(=O)[nH]1	0%	-9%	11%	-5	18%	12%
CCN(C[C@H]1N[C@@](CC)(C(=O)OC)[C@H]2C(=O)N(C)C(=O)[C@@H]12)C(=O)c1ccc(C(C)(C)C)cc1	10%	?	2%	11	6%	12%
COCC(=O)Nc1ccc2c(c1)OCC(=O)N2Cc1ccccc1F	-8%	4%	3%	38	13%	-3%
Cn1c(=O)c2cc(NC(=O)NCc3ccccc3)ccc2n1Cc1ccc(Cl)cc1	?	?	-21%	42	-11%	/
COc1cc(CN2CCNC(=O)C2CC(=O)NC2CCCC2)cc(OC)c1 (centres undefined)	1%	-7%	4%	-15	-1%	4%
COc1cc2c(C(=O)OCCN(C)C)c(CSc3ccccc3)n(C)c2cc1Br	?	?	17%	16	14%	-14%
CCC(CC)C(=O)Nc1nnc(S(=O)(=O)N2CCc3ccccc32)s1	10%	?	1%	12	13%	8%
CCCNC(=O)c1ccc(N2CCC3(CC2)CC(c2ccccc2)=NO3)c(NC(=O)c2ccc(Br)cc2)c1	?	-16%	1%	-7	-2%	?
O=C1c2cccc3cc([N+](=O)[O-])cc(c23)C(=O)N1/N=C/c1ccc(O)cc1O	?	16µM*	-28%	-96*	?	-13%
CCc1cc(=O)oc2c3c(c(Cl)cc12)OCN(Cc1cccc(OC)c1)C3	-24%	-19%	/	/	/	/
Cc1ccccc1C1c2[nH]c3ccccc3c2C[C@H]2C(=O)N(C3CC3)CC(=O)N12 (some centres undefined)	?	?	-7%	7	?	-11%
C=C1C2CC[C@@]3(C)C(c4ccoc4)OC(=O)C[C@@]13OC1CC(=O)C(C)(C)C(CC(=O)OC)[C@]12C (some centres undefined)	0%	-12%	/	/	/	/
CN(C)CCNc1ccc2ncn3c4ccc(O)cc4c(=O)c1c23	0.052µM*	0.023µM*	21µM*	-104*	?	/
CCN(Cc1ccncc1)C(=O)c1cc(COc2ccc(F)cc2Cl)on1	16µM*	?	3%	-4	0%	-29%
COc1cccc(-c2ncc3ccccc3c2COC(=O)c2ccc(F)cc2)c1	?	21µM*	-17%	-10	-2%	?
COc1ccc(C)cc1NC(=O)COC(=O)Cc1c[nH]c2ccccc12	-6%	-19%	3%	32	-2%	/
SMILES	DT40 TDP1 CPT	DT40 TDP1 no CPT	HT1080 IDH1KD tx	IL-1B inflam inh	HT1080NT lethal	ELG1 repair inh
COCC(=O)N1CCN(c2cccc(C(F)(F)F)c2)CC1	?	-23%	3%	0	14%	1%
O=S(=O)(Nc1cccc(-c2ccc(N3CCCCC3)nn2)c1)c1cccc(F)c1	-24%	-29%	/	/	/	/
O=C(Nc1cc(-c2ccccc2F)nn1-c1ccccc1)c1ccccc1Br	18µM*	21µM*	/	/	/	/
COc1ccc(CCNC(=O)C(=O)NCC(c2cccs2)S(=O)(=O)c2ccc(C)cc2)cc1 (centres undefined)	?	9.2µM*	/	/	/	/
COc1cc(Cl)c(C)cc1NC(=O)CSCc1nc(-c2ccc(OC)c(OC)c2)no1	21µM*	16µM*	/	/	/	/
COc1ccc2nc(Nc3nc(CSc4nnnn4-c4ccccc4)cc(=O)[nH]3)nc(C)c2c1	?	?	8%	17	4%	-17%
CC(C)COc1ccccc1C1CC(=O)Nc2cc3c(cc21)OCO3 (centres undefined)	2.6µM*	4.1µM*	/	/	/	/
O=C(COc1ccccc1Cl)NC(=S)N1CCc2ccccc21	-23%	?	?	36	11µM*	?
C(=C\c1ccccc1)/CN1CCN(C(c2ccccc2)c2nnnn2Cc2ccccc2)CC1 (centres undefined)	29µM*	?	?	0	?	/
